# In the supplement of paper PMC7156485:
# ± gives the standard deviation of the averaged measurements.
# Legend:
# Settings in all cases: concentration: 10 µM; 24 h
# HCC1569 [1] = experiment: cell number relative to DMSO (% of DMSO); higher = more cells (less growth inhibition / toxicity)
# Summary of the method: (§1)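 In 384-well plates holding 800 HCC1569 or TDF cells per well in RPMI with 10% FBS, compounds were tested at 10 µM for 24 h at 37 °C in triplicate. Fixation used 3.7% formaldehyde. Staining used a rabbit anti-H1.0 antibody with an AlexaFluor 647 secondary, plus DAPI. Each value, H1.0 nuclear intensity or cell number, is a median of replicates shown as percent of the plate control, and HCC1569 values were smoothed for positional effects.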
# TDF [2] = experiment: as above
# Summary of the method: as §1
# TDF [3] = experiment: H1.0 immunofluorescence intensity relative to DMSO (% of DMSO); higher = stronger H1.0 induction, active = 120 or more
# Summary of the method: as §1
# HCC1569 [4] = experiment: H1.0 immunofluorescence intensity relative to DMSO (% of DMSO); higher = stronger H1.0 induction, active = 140 or more
# Summary of the method: as §1
# 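For H1.0 immunofluorescence intensity relative to DMSO in this document: TDF is a line of transformed human dermal fibroblasts of mesenchymal origin.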
# 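For cell number relative to DMSO in this document: TDF denotes transformed human dermal fibroblasts of mesenchymal origin.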
Structure (SMILES),cell number (HCC1569 [1]),cell number (TDF [2]),H1.0 immunofluorescence intensity (TDF [3]),H1.0 immunofluorescence intensity (HCC1569 [4])
CC1CCC2C(C)C(OC(=O)CCC(=O)O)OC3OC4(C)CCC1C32OO4 (stereo unspecified) [Artesunate],87.2 ± 1.8,88.2 ± 5.5,99.1 (inactive),124 (inactive)
Fc1ccc(Cl)cc1-c1nc(Nc2ccncc2)c2nccnc2n1,98.4,91.6,98.2 (inactive),113 (inactive)
CCC1OC(=O)C(C)C(OC2CC(C)(OC)C(O)C(C)O2)C(C)C(OC2OC(C)CC(N(C)C)C2O)C(C)(O)CC(C)C(=NOCOCCOC)C(C)C(O)C1(C)O (stereo unspecified) [Roxithromycin],106,98.4,95.2 (inactive),92.1 (inactive)
Oc1cc2c(cc1O)C(c1ccccc1)CNCC2 (racemic),101,113,92.2 (inactive),93.5 (inactive)
CCC=CCC(O)C=CC=CCC=CCC=CCCCC(=O)O (stereo unspecified),105,102,98.8 (inactive),94.3 (inactive)
CC(C)(N)c1ccc(-c2nc3ccccc3nc2-c2ccccc2)cc1,95.6,95.3,106 (inactive),103 (inactive)
CCCC(=O)NCCc1c2n(c3ccc(OC)cc13)CCCc1ccccc1-2,96.8,109,84.7 (inactive),100 (inactive)
Br.Br.NC(N)=NCCSSCCN=C(N)N [Guanidinoethyl disulfide dihydrobromide],100,108,96.5 (inactive),98.8 (inactive)
CC(=O)NC(C(=O)O)C(C)(C)SN=O (stereo unspecified) [S-Nitroso-N-acetylpenicillamine],105,109,90.5 (inactive),96.7 (inactive)
